PubChem BioAssay (NCI)
About 79,000 compounds went through this panel and 15% of them were active in at least one assay; those are over-represented in the sample as a whole. Unmarked numbers belong to inactive results. The source made the active and inactive calls. Rule as the data show it: active = growth inhibition above about 70%; inactive = the rest.

Assay: NCI Yeast Anticancer Drug Screen. Data for the sgs1 mgt1 strain (AID 161);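 also: 0% = growth of cultures given vehicle only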
Settings: S. cerevisiae sgs1 mgt1 strain, hits give high values
Procedure: Growth inhibition of yeast strains with defined genetic alterations is measured as a screen for potential anti-cancer activity. Selected strains with alterations in DNA damage repair or cell cycle control were exposed to compounds and growth inhibition was measured relative to vehicle treated controls. The strain used in this assay is sgs1 mgt1

[1] = at 5.0 µM (retest, dose inferred, filed as 0.5)
[2] = at 50.0 µM (retest, dose inferred, filed as 5.0)

SMILES | growth inhibition [1] | growth inhibition [2] | growth inhibition (at 50.0 µM)
C/C(=N\NC(=S)NC1CCCC1)c1ccccn1 | 13% | 99% (active) | 92% (active)
CC(=O)OCC1OC(O[C@H]2C=C[C@@H](C(=O)OCc3ccccc3)n3c(=O)n(-c4ccccc4)c(=O)n32)C(OC(C)=O)C(OC(C)=O)C1OC(C)=O (stereo partly specified) | 29% | 78% (active) | 71% (active)
CC(=O)Oc1ccc(C(=O)c2ccccc2)c(O)c1 | -18% | 88% (active) | 74.5% (active)
COC(=O)c1cccc(C)c1C(=O)c1c(C)cc(C)cc1C | -7% | 25% | 25.1%
CCCCCCCCCCCCCC(=O)OC(C)CCC1CCCO1 (stereo unspecified) | 3% | 25% | 13.2%
O=c1[nH]c2ccccc2c2nc3ccccc3n12 | -17% | 22% | 
O=Nc1ccc(Nc2ccccc2)cc1 | -5% | 13% | 93.2% (active)
Cc1ccccc1NC(=O)Cc1csc(N/N=C2\NC(=O)/C(=C/c3cccc([N+](=O)[O-])c3)S2)n1 | -1% | 22% | 79% (active)
O=[N+]([O-])/C(C(Cl)=C(Cl)Cl)=C1/OCCS1 | 40% | 100% (active) | 90.6% (active)
Nc1ccc(S(=O)(=O)Nc2ccc(Nc3c4ccccc4nc4ccccc34)cc2)cc1 | -7% | 19% | 21%
CC[C@@]1(OC(=O)CCC(=O)O)C(=O)OCc2c1cc1n(c2=O)Cc2cc3ccccc3nc2-1 | 30% | 91% (active) | 76.3% (active)
Cc1cc(OCc2ccccc2)ccc1[N+](=O)[O-] | -5% | 88% (active) | 74.6% (active)
Cc1cc(C)c(N2C(=O)CC(Sc3ccccc3N)C2=O)c(C)c1 (stereo unspecified) | 0% | 91% (active) | 42.9%
OB(O)c1ccccc1C#Cc1ccccc1B(O)O | 4% | 44% | 64.2%
